PubChem BioAssay AID463173 (ICCB-Longwood Screening Facility, Harvard Medical School, 2010)
Screen size: about 52,000 compounds; about 4,300 (8.3%) were called active. The sample holds actives, similar compounds and a random draw of the others, so the mix is not that of the screen. No stated cut-off is given here; in the data, active means survival mostly below about 52% (no sharp cut-off); inactive means mostly above about 56%.

system: DeltatarO mutant; assay: growth inhibition of S. aureus wild type versus tarO mutant, primary screen, teichoic acid synthesis inhibitors, RN4220, OD600 (AID 463173); conditions: OD600, 18 h, hits give low values, screened at 18.75 µg/mL (by protocol)

| SMILES | survival |
| --- | --- |
| CC1CCN(S(=O)(=O)c2nnc(NC(=O)c3cccc(Br)c3)s2)CC1 | 31% (active) |
| CCc1ccc(-n2nc(C)c3c(C(=O)N4CCN(c5ccccc5)CC4)cc(C)nc32)cc1 | 94% (inactive) |
| CN(Cc1ccccc1)C(=O)c1cc2c(s1)-c1ccc(Cl)cc1SC2 | 86% (inactive) |
| COc1ccc(-c2nc3sc(CCNC(=O)C(=O)Nc4ccc(OC)c(OC)c4)c(C)n3n2)cc1 | 84% (inactive) |
| COc1cccc(NC(=O)Cc2csc(COc3cccc(C)c3)n2)c1 | 72% (inactive) |
| Cc1ccc2nc(N3CCN(c4ccc(F)cc4)CC3)c3nnnn3c2c1 | 55% (inactive) |
| O=S(=O)(Nc1ccc2nc(-c3cccc(Cl)c3)oc2c1)c1ccccc1 | 52% (inactive) |
| COc1cccc(CNC(=O)c2cc3c(=O)oc4ccc(C)cc4c3s2)c1 | 73% (inactive) |
| Cc1cc(NC(=O)c2cc(-c3ccc(Br)cc3)on2)nn1Cc1ccc(Cl)cc1 | 155% (inactive) |
| CN(C(=S)SCC1=CCS(=O)(=O)C1)C1CCS(=O)(=O)C1 (centres undefined) | 94% (inactive) |
| O=C1OC2(CCCC2)OC(=O)C1=CNc1ccccc1 | 96% (inactive) |
| Cn1c(C(=O)NCCc2ccccc2)cc2c(=O)n3ccccc3nc21 | 48% (active) |
| Cc1ccc(NC(=O)Cn2c(CCC(=O)O)ccc2-c2ccc(Cl)cc2)cc1 | 53% (inactive) |
| COc1ccc(Cn2ccn(Cc3cccc(C)c3)c(=O)c2=O)cc1 | 109% (inactive) |
| Cc1ccc2oc(-c3ccc(NC(=O)CCC(=O)O)cc3)nc2c1 | 86% (inactive) |
| Cc1ccc(N2CCN(c3c(CN4CCCC4)c(=O)oc4ccccc34)CC2)c(C)c1 | 67% (inactive) |
| COc1ccc(NC(=O)CN2C(=O)CCc3cc(S(=O)(=O)N4CCOCC4)ccc32)c(OC)c1 | 80% (inactive) |
| CCc1nnc2c3ccccc3nc(Nc3ccc(C(C)=O)cc3)n12 | 78% (inactive) |
| CCOc1ccc(NC(=O)CSc2nc3c([nH]c4ccccc43)c(=O)n2-c2cc(C)cc(C)c2)cc1 | 89% (inactive) |
| Cc1c(C(=O)NCc2ccc(Cl)cc2)sc2nc3n(c(=O)c12)CCC3 | 102% (inactive) |
| COc1ccc(N2CC(NC(=O)c3ccc(Br)o3)CC2=O)cc1 (centres undefined) | 81% (inactive) |

| SMILES | survival |
| --- | --- |
| Cc1nnc2c3ccccc3nc(N3CCN(c4cccc(Cl)c4)CC3)n12 | 92% (inactive) |
| O=C(Nc1nc2n(n1)C(c1ccc(F)cc1)C=C(c1ccc(Cl)cc1)N2)c1ccco1 (centres undefined) | 16% (active) |
| CCc1cc(=O)oc2cc(C)c3c(-c4ccc(F)cc4)coc3c12 | 33% (active) |
| CCOc1ccc(Nc2nc(C)c(NC(=O)c3cccc(OC)c3)c(Nc3ccc(OCC)cc3)n2)cc1 | 112% (inactive) |
| CC(=O)Nc1nc2n(n1)C(c1ccc(F)cc1)C=C(c1ccc(Cl)cc1)N2 (centres undefined) | 59% (inactive) |
| COc1cccc(CNC(=O)Cn2c(=O)c3cccn3c3ccc(F)cc32)c1OC | 103% (inactive) |
| CC(C)c1ccc(NC(=O)c2cc(S(=O)(=O)NC3CCCCC3)ccc2F)cc1 | 102% (inactive) |
| O=C(Nc1ccc(F)cc1)c1nc(SCc2ccccc2F)ncc1Cl | 99% (inactive) |
| Fc1ccc2c(c1)NC(c1ccncc1)=NC(c1cccs1)=N2 | 30% (active) |
| CCOCCn1ccc2c(OCC(=O)Nc3cccc(F)c3)cccc2c1=O | 91% (inactive) |
| O=C(NCc1cccc(Cl)c1)c1cccn1-c1nnc(N2CCCC2)s1 | 37% (active) |
| CCOc1ccccc1CN(CCc1ccc2c(c1)OCO2)Cc1cc(OC)c(OC)cc1OC | 56% (inactive) |
| Cc1ccc(/C=C/c2onc(C)c2S(=O)(=O)N2CCC(C(=O)N3CCN(c4ccccc4F)CC3)CC2)cc1 | 116% (inactive) |
| CCN(CC)c1ccc(-n2nc3cc(C)c(NC(=O)c4ccccc4C)cc3n2)c(C)c1 | 73% (inactive) |
| Fc1ccc(Br)cc1C1C=C(c2ccc(Br)cc2)Nc2nnnn21 (centres undefined) | 91% (inactive) |
| CCOC(=O)c1cccc(NC(=O)C2CCN(S(=O)(=O)c3cn(C)cn3)CC2)c1 | 102% (inactive) |
| COc1cccc(NC(=O)CCc2nc3c(C)nn(-c4ccc(C)cc4)c3n(C)c2=O)c1 | 81% (inactive) |
| CSc1ccc(CCNC(=O)CCn2c(=O)c3cccn3c3ccc(F)cc32)cc1 | 48% (inactive) |
| N#Cc1c(N)sc2c1CCCC2 | 103% (inactive) |
| CCc1cccc(C)c1NC(=O)CN1CCCN(Cc2ccccc2Cl)S1(=O)=O | 55% (inactive) |
| CCOc1ccc(CCNC(=O)CSc2nc3ccccc3nc2Cc2ccc(C)cc2)cc1OCC | 112% (inactive) |

| SMILES | survival |
| --- | --- |
| Cc1ccn2c(Nc3ccccc3)c(-c3c[nH]c4ccccc34)nc2c1 | 86% (inactive) |
| CCN(CC)N=Nc1ccc(S(=O)(=O)N=C(C)O)cc1 | 87% (inactive) |
| COCCCNC(=O)C1CCN(Cc2nc(-c3ccc(OC)c(OC)c3)oc2C)CC1 | 88% (inactive) |
| CCC(=O)N1CCc2cc(S(=O)(=O)NC(Cc3ccccc3)C(=O)NCc3ccccc3)ccc21 (centres undefined) | 65% (inactive) |
| Cc1ccc(C(=O)Nc2nnc(S(=O)(=O)N3CCCc4ccccc43)s2)cc1 | 39% (active) |
| COc1ccc(OC)c(S(=O)(=O)NCCc2sc(-c3ccc(C)cc3)nc2C)c1 | 94% (inactive) |
| CCn1c(=O)cc(OCC(=O)Nc2cc(OC)c(OC)c(OC)c2)c2ccccc21 | 47% (inactive) |
| COc1cccc(Cn2c(=O)n(Cc3ccccc3)c(=O)c3c2c2cc(OC)ccc2n3C)c1 | 64% (inactive) |
| COc1ccc(C2=NC(C)(C)N(CC(=O)Nc3ccc(F)c(F)c3)C2=O)cc1 | 92% (inactive) |
| COc1ccc(CCNc2nc3ccccc3c3nc(-c4cccc(C)c4)nn23)cc1OC | 20% (active) |
| Cc1ccc(Cn2c(=O)n(CCCCC(=O)NCCc3ccc(Cl)cc3)c(=O)c3ccccc32)cc1 | 96% (inactive) |
| Cc1ccc(CNC(=O)CCCn2c(=O)c3ccccc3n(CC(=O)Nc3ccc(C)c(C)c3)c2=O)cc1 | 78% (inactive) |
| COc1cc(O)ccc1-c1nc2cc(C)ccn2c1Nc1ccccc1C | 69% (inactive) |
| O=c1[nH]c(C2CCCNC2)nc2c1nnn2Cc1ccccc1 (centres undefined) | 98% (inactive) |
| COc1ccc(OCCn2cc(C(=O)c3ccco3)c3ccccc32)cc1 | 56% (inactive) |
| Cc1ccc(C(=O)CSc2ncn(-c3ccccc3)n2)c(C)c1 | 42% (inactive) |
| COCCNC(=O)N1c2ccccc2Sc2ccccc21 | 83% (inactive) |
| O=C(CN1C(=O)COc2ccc(S(=O)(=O)N3CCOCC3)cc21)N1CCN(c2ccccc2)CC1 | 116% (inactive) |
| COc1ccccc1-c1cc(C(F)(F)F)nc(S(=O)(=O)CCCC(=O)Nc2ccc(F)cc2F)n1 | 67% (inactive) |
| COc1ccc(OC)c(NC(=O)c2ccccc2)c1 | 105% (inactive) |
| Cc1ccc(-c2csc(=Nc3ccccc3)n2Cc2ccc3c(c2)OCO3)cc1 | 73% (inactive) |

| SMILES | survival |
| --- | --- |
| Cc1sc(-n2cccc2)c(C(C)NC(=O)Nc2ccccc2Cl)c1C (centres undefined) | 61% (inactive) |
| CC(C)(C)NS(=O)(=O)c1ccc2oc3ccc(S(=O)(=O)NC(C)(C)C)cc3c2c1 | 86% (inactive) |
| c1ccc(CN2CCCN(c3nc4c(c(NCCN5CCOCC5)n3)CCCC4)CC2)cc1 | 103% (inactive) |
| Cc1ccc2nc(-c3cccc(NC(=O)c4ccc(Br)o4)c3)oc2c1 | 15% (active) |
| COc1ccc(Cl)c(Cn2c(NCCN)nc3c2c(=O)n(C)c(=O)n3C)c1 | 56% (active) |
| Cc1ccc(Cn2c(SCc3ccc(C(=O)N4CCCCCC4)cc3)nc3ccncc32)cc1 | 71% (inactive) |
| CCN(C(=O)c1cnc(N2CCOCC2)c2ccccc12)c1cc(C)ccc1C | 94% (inactive) |
| Cc1ccc2nc(-c3ccco3)c(Nc3ccc4c(c3)OCCO4)n2c1 | 67% (inactive) |
| O=C(Cn1c(SCCOc2ccccc2Cl)nc2ccccc21)N1CCCCC1 | 34% (active) |
| CCOC(=O)c1c(C)[nH]c(C)c1S(=O)(=O)N1CCC(C(=O)Nc2ccc(OCC)cc2)CC1 | -1% (active) |
| Cc1nn(-c2ccccc2)c2sc(C(=O)N(CC(=O)NC3CCCC3)C3CC3)cc12 | 78% (inactive) |
| Cc1ccnc(NS(=O)(=O)c2ccc(NC(=O)c3cc(=O)c4ccc(C)c(C)c4o3)cc2)n1 | 78% (inactive) |
| Cc1ccc(NC(=O)Cn2c(=O)n(CC(=O)NCCc3ccccc3)c(=O)c3ccccc32)cc1C | 67% (inactive) |
| CCOc1ccccc1NC(=O)CCc1c(C)nn(-c2ccc(N3CCOCC3)nn2)c1C | 80% (inactive) |
| CCN(CC)CCCNC(=O)Cn1nc(N2CCN(c3ccccc3OC)CC2)ccc1=O | 75% (inactive) |
| CSc1cccc(-n2nnc(-c3nsc(NC(=O)c4cccs4)n3)c2C)c1 | 73% (inactive) |
| CC1CCN(C(=O)CSc2c3c(nc4cc(Cl)ccc24)CCCC3)CC1 | 5% (active) |
| COc1ccc(C)cc1NC(=O)COc1cc(=O)n(C)c2ccccc12 | 90% (inactive) |
| Cc1ccc(NC(=O)C2CCN(c3nc4ccccc4nc3C(F)(F)F)CC2)cc1F | 46% (active) |
| Cn1cccc1/C=N/NC(=O)c1ccccn1 | 77% (inactive) |
| Cc1cc(Nc2cccc(C(F)(F)F)c2)nc2ccc(NC(=O)c3cccc(Cl)c3)cc12 | 92% (inactive) |
